The campaign covered roughly 110,000 compounds. About 230 (0.21%) showed an effect of 50% or more. The full list was thinned out, with strong results kept by preference.
The compounds below were run against DPAP1 (Plasmodium falciparum, UniProt Q8IIJ9) (assay: primary screen, percent inhibition; read by cleavage of a fluorogenic dipeptide substrate; higher = more effect of the substance).
Design: species or system P. falciparum D10 trophozoite lysates; single well
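Further: 30 min substrate incubation versus DMSO and 10 µM JCP410 controls.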

Chain of DPAP1 (Q8IIJ9 whole entry, looked up): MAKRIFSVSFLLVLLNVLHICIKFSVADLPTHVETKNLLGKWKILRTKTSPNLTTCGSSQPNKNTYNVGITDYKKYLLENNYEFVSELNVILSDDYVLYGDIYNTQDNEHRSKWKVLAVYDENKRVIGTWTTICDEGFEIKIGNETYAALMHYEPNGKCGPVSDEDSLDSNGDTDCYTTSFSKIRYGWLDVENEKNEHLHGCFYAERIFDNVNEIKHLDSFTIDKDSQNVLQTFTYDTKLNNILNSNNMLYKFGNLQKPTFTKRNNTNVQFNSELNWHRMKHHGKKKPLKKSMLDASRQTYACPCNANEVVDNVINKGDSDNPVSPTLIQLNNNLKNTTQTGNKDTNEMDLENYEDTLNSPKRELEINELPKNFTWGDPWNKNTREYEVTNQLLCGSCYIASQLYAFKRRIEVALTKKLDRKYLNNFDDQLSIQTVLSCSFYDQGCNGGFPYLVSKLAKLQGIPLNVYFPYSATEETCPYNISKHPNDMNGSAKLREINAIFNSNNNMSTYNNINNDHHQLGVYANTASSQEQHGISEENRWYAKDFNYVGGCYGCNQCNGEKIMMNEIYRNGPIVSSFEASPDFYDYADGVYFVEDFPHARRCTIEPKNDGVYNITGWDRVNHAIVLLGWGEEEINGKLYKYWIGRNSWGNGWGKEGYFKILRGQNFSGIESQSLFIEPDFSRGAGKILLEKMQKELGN

Row | SMILES | % Inhibition @ 10 uM
1 | NC(=O)c1c(NC(=O)COc2ccc(Cl)cc2)sc2c1CCCCC2 | 65.1%
2 | CCCOc1ccc(C(=O)CCNC(Cc2c[nH]c3ccccc23)C(=O)O)cc1 (centres unmarked) | 81.9%
3 | Cc1cc(C(F)(F)F)nn1CC(=O)Nc1sc2c(c1C#N)CCCCC2 | 2.76%
4 | CCOc1cc(C2CC(=O)N3CN(Cc4ccccc4)CSC3=C2C#N)ccc1O (centres unmarked) | 19.8%
5 | COc1ccc(C(=O)CCNC(C)C(=O)O)cc1 (centres unmarked) | 5.85%
6 | COc1ccccc1-c1nnc2sc(/C=C/c3ccccc3)nn12 | 6.01%
7 | CCc1ccc(C2c3c(oc4ccccc4c3=O)C(=O)N2c2nc(C)c(C(=O)OC)s2)cc1 (centres unmarked) | -1.86%
8 | Cn1nc(C(=O)NCc2ccc3c(c2)OCO3)c2c1-c1ccccc1SC2 | 86.5%
9 | Cc1cc(C)c2c3c1C1C=CCC1CN3C(C(=O)O)C1CC=CC21 (centres unmarked) | 3.65%
10 | Cc1nn(C)c(C)c1/C=C(/C(=O)C(C)C)n1cncn1 | 0.00706%
11 | COc1ccc(C2C3CCc4ccc(OC)cc4C3=NN2/C(C)=C/C(C)=O)cc1 (centres unmarked) | 22.9%
12 | COc1ccc2cc3cc(C(=O)NCCN4CCc5ccccc5C4)sc3nc2c1 | 4.61%
13 | CCn1c(C)cc(/C=C2/NC(=O)N(c3ccccc3)C2=O)c1C | -2.19%
14 | COc1ccc(CC(=O)Nc2sc3c(c2C(N)=O)CCCCC3)cc1OC | 57%
15 | COCCNC(=O)CSc1[nH]c(-c2cccc(OC)c2)nc1-c1ccccc1 | 0.163%
16 | N#CC1=C2SCN(Cc3ccco3)CN2C(=O)CC1c1cccc2ccccc12 (centres unmarked) | 45.5%
17 | Cc1sc2[nH]c(=S)n(-c3ccc(Cl)cc3)c(=O)c2c1C | 51.2%
18 | Cc1sc2[nH]c(=O)n(-c3ccc(Cl)c(Cl)c3)c(=O)c2c1C | -0.711%
19 | CCS(=O)(=O)c1nc(S(=O)(=O)c2ccc(Cl)cc2)c(N2CCOCC2)s1 | -2.25%
20 | CN(Cc1cnn(-c2ccccc2)c1)S(=O)(=O)c1ccc(-c2cc(C(F)(F)F)no2)s1 | 1.05%
21 | Cc1ccc2nc3c(O)n(C)cnc-3c2c1 | 5.06%
22 | Cc1ccc(C)n1-c1nnc(N2CCC(C(=O)NCCc3ccc(Cl)cc3)CC2)s1 | -4.04%

Row | SMILES | % Inhibition @ 10 uM
23 | c1ccc(Cc2c[nH]c3ccccc23)cc1 | 0.736%
24 | COc1cc(CN(C(=S)NCC(=O)NC2CCCC2)C2CCCC2)cc(OC)c1OC | 1.27%
25 | N#CNC(=N)CSc1nc(-c2ccccc2)cc(C(F)(F)F)c1C#N | 0.0719%
26 | CS(=O)(=O)N(CC(=O)Nc1ccccc1)c1cccc(F)c1 | -10.1%
27 | C(=C\c1ccccc1)/CN1CCN(CCc2ccccc2)CC1 | 1.74%
28 | Cc1cc(C(F)(F)F)c(C#N)c(S)n1 | 82.2%
29 | N=C1S/C(=C\c2c[nH]nc2-c2ccccc2)C(=O)N1c1nccs1 | 11.2%
30 | O=c1c2c3c(sc2[nH]c(=S)n1Cc1ccccc1)CCCC3 | 3.06%
31 | Cc1nn(-c2ccccc2)c2sc(-c3nnc(S)o3)cc12 | 64.9%
32 | Cc1cc(S(=O)(=O)N(Cc2ccccc2)Cc2ccccc2Cl)ccc1-n1cnnn1 | 58.7%
33 | Oc1c2nc(S)nc-2cnn1-c1ccccc1 | 87.4%
34 | CCCN(C(=O)c1ccco1)c1nc(-c2cccc(Cl)c2)cs1 | 11.9%
35 | CCOc1ccc(-n2nc3ccc(NC(=O)c4ccc5c(c4)OCCO5)cc3n2)cc1 | 17.9%
36 | COC(=O)c1sc2nc(-c3ccccc3)cc(-c3ccc(OC)cc3)c2c1N | 2.79%
37 | Cc1[nH]c2ccccc2c1CCNC(=S)NC(C)(C)C | -0.431%
38 | CCc1nn(CCCC(=O)NC2CCCCC2C)c(=O)c2cc3occc3n12 (centres unmarked) | -0.281%
39 | Cc1cc(C)c2c(-n3cccc3)nn(CC(=O)N3CCCCCC3)c2n1 | -3.52%
40 | CSc1nnc2c(n1)[nH]c1ccc(C)cc12 | 2.51%
41 | COCCN1C(=O)/C(=C/c2ccccc2)S/C1=N\c1ccccc1 | -4.21%
42 | CCOC(=O)C1=C(O)/C(=C\c2cc(C)n(-c3ccccc3C(F)(F)F)c2C)N=C1C | 52.7%
43 | O=C(Nc1cnn(Cc2ccccc2)c1)C1CCCC1 | -1.78%
44 | COc1cccc(C2CC(=O)N3CN(C4CCCCC4)CSC3=C2C#N)c1OC (centres unmarked) | 21.8%

Row | SMILES | % Inhibition @ 10 uM
45 | Nc1ncnc2c1nc(S(=O)(=O)O)n2Cc1ccccc1 | -1.69%
46 | O=C(/C=C/c1ccco1)N(Cc1cccc(F)c1)C1CCS(=O)(=O)C1 (centres unmarked) | -1.35%
47 | OC1CCCN(Cc2ccc(OC(F)(F)F)cc2)C1 (centres unmarked) | 1.62%
48 | CCCCN(C)C(=O)C1c2ccccc2C(=O)N(CCOC)C1c1c[nH]c2ccccc12 (centres unmarked) | 5.62%
49 | CCCCCCSc1nnc2c(n1)[nH]c1ccccc12 | -2.35%
50 | OC(c1ccccc1)c1nc2ccccc2[nH]1 (centres unmarked) | 3.87%
51 | COc1ccc2nc3sc(C(=O)N4CCC5(CC4)OCCO5)cc3cc2c1 | -4.16%
52 | COc1ccc(-n2c3c(c(=O)[nH]c2=O)C(NC(=O)c2ccc(F)cc2)(C(F)(F)F)C(=O)N3)cc1 (centres unmarked) | 3.57%
53 | CCc1nc(S)c(C#N)c(C(F)(F)F)c1C | 74.2%
54 | COc1ccc(C(=O)N2CCN(CC(=O)N3CCOCC3)CC2)cc1 | 6.33%
55 | Cc1nc2c(c(C)c1CCC(=O)N1CCC(N3CCCCC3)CC1)c(=O)n(C)c(=O)n2C | -6.91%
56 | O=C(Nc1ccc2c3c1C1C=CCC1CN3CC1CC=CC21)c1ccccc1 (centres unmarked) | 2.4%
57 | O=C(NCC1CCCO1)C1CCCN(S(=O)(=O)N2CCC3(CC2)OCCO3)C1 (centres unmarked) | -1.67%
58 | Cc1nnc2c(NCc3ccc4c(c3)OCO4)nc3ccc(C(=O)c4ccccc4)cc3n12 | 79.7%
59 | Cc1cc(C(F)(F)F)nn1CC(=O)Nc1sc2c(c1C(N)=O)CCCC2 | -1.49%
60 | O=C(O)CCS(=O)(=O)Cc1ccccc1F | 1.27%
61 | C/C(CCC1CC(C)OC1=O)=N\NC(N)=S (centres unmarked) | -1.6%
62 | Cc1cc2c(c(S)n1)C(=O)O/C2=C\c1c[nH]nc1-c1ccc(F)cc1 | 26%
63 | Cc1nc2scc(C)n2c(=O)c1S(=O)(=O)NC1CCCCCCC1 | 72.2%
64 | COc1cccc(C2CC(=O)N3CN(Cc4ccco4)CSC3=C2C#N)c1OC (centres unmarked) | 18.7%
65 | O=C(Nc1nc(-c2ccc(Br)cc2)cs1)c1ccco1 | -2.99%

Reference: publication PMC6919601, “Identification of Plasmodium dipeptidyl aminopeptidase allosteric inhibitors by high throughput screening” (PLoS ONE, 2019)
